We go through eight compounds from PubChem BioAssay (EPA / NIEHS).

Each structure is given as a SMILES string. Calls of active or inactive are those of the source. Rule for the calls: active = hit-call score of the fitted dose curve at least 0.9, where 1 is the maximum; inactive = score below 0.9.

Read-out in test [1]: Human Leukocyte Antigen - DR isotype (HLADR), HLA-DRA (gene 3122)
In words: BSK_BE3C_HLADR: BioMAP Diversity Plus: BE3C Assay for Human Leukocyte Antigen - DR isotype (HLADR) Biomarker Activity (AID 2283032). As to conditions: primary human bronchial epithelial cells; actives raise or lower the signal. In outline:
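BioMAP BE3C format: human bronchial epithelium, 24 h compound treatment, ELISA detection of HLA-DR, with bidirectional analysis relative to DMSO.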

Read-out in test [2]: Vascular cell adhesion molecule 1 (VCAM1), VCAM1 (gene 7412)
In words: BSK_4H_VCAM1: BioMAP Diversity Plus: 4H Assay for Vascular cell adhesion molecule 1 (VCAM1) Biomarker Activity (AID 2283033).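 For outcome: cell-surface VCAM-1 protein measured by ELISA.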 Particulars: primary human endothelial cells (HUVEC); actives raise or lower the signal. In outline:
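In this human endothelial (HUVEC) system, biomarker ELISA was run 24 h after compound addition, and total protein in parallel wells was assessed by SRB at 560 nm; DMSO served as negative control.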

Read-out in test [3]: Monokine induced gamma interferon (MIG), CXCL9 (gene 4283)
In words: BSK_BE3C_MIG: BioMAP Diversity Plus: BE3C Assay for Monokine induced gamma interferon (MIG) Biomarker Activity (AID 2283035).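 For outcome: MIG protein measured by ELISA in BE3C cultures after 24 h of dosing.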 Particulars: primary human bronchial epithelial cells; actives raise or lower the signal. In outline:
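Dose cells (human primary bronchial epithelial), incubate 24 h, quantify MIG by ELISA, then fit concentration–response in both directions relative to DMSO control.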

Read-out in test [4]: Transforming growth factor beta 1 (TGFb1), TGFB1 (gene 7040)
In words: BSK_BE3C_TGFb1: BioMAP Diversity Plus: BE3C Assay for Transforming growth factor beta 1 (TGFb1) Biomarker Activity (AID 2283036;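 for outcome: TGF-b1 protein level measured by ELISA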). Particulars: primary human bronchial epithelial cells; actives raise or lower the signal. In outline:
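TGF-b1 measured via ELISA, 24 h after chemical dosing of human bronchial epithelial cells (BE3C). Overt cytotoxicity assessed in parallel by SRB (0.1%, TCA-fixed, 560 nm); analysis bidirectional relative to DMSO.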

Read-out in test [5]: urokinase plasminogen activator (uPA), PLAU (gene 5328)
In words: BSK_BE3C_uPA: BioMAP Diversity Plus: BE3C Assay for urokinase plasminogen activator (uPA) Biomarker Activity (AID 2283038).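 For outcome: uPA protein level quantified by ELISA in cell cultures; uPA read one day after compound addition.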 Particulars: primary human bronchial epithelial cells; actives raise or lower the signal. In outline:
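ELISA read-out of uPA in human lung primary bronchial epithelial cultures, 24 h post-dosing. Gain or loss of signal fitted bidirectionally relative to DMSO baseline; cytotoxicity checked in parallel cultures via SRB total protein stain.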

Read-out in test [6]: Urokinase-type plasminogen activator receptor (uPAR), PLAUR (gene 5329)
In words: BSK_BE3C_uPAR: BioMAP Diversity Plus: BE3C Assay for Urokinase-type plasminogen activator receptor (uPAR) Biomarker Activity (AID 2283039).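 For outcome: uPAR protein level measured by ELISA on the cells; cells exposed to compound for one day before measurement.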 As to conditions: primary human bronchial epithelial cells; actives raise or lower the signal. In outline:
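Chemically treated human bronchial epithelial cells (lung primary) are assayed for uPAR by ELISA after 24 h, with data fitted in both directions using DMSO as negative control.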

Read-out in test [7]: Interleukin-6 (IL6), IL6 (gene 3569)
In words: BSK_CASM3C_IL6: BioMAP Diversity Plus: CASM3C Assay for Interleukin-6 (IL6) Biomarker Activity for (AID 2283040). As to conditions: primary human coronary artery smooth muscle cells; actives raise or lower the signal.

Read-out in test [8]: Tissue plasminogen activator (tPA), PLAT (gene 5327)
In words: BSK_BE3C_tPA: BioMAP Diversity Plus: BE3C Assay for Tissue plasminogen activator (tPA) Biomarker Activity (AID 2283041).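 For outcome: tPA level quantified by ELISA one day after compound addition.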 Particulars: primary human bronchial epithelial cells; actives raise or lower the signal. Put shortly:
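Using human lung primary bronchial epithelial cells, tPA was measured by ELISA 24 h after dosing; data fitted relative to DMSO.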

Read-out in test [9]: Interleukin-8 (IL8), CXCL8 (gene 3576)
In words: BSK_CASM3C_IL8: BioMAP Diversity Plus: CASM3C Assay for Interleukin-8 (IL8) Biomarker Activity (AID 2283042).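 Note: IL-8 protein level quantified by ELISA.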 Particulars: primary human coronary artery smooth muscle cells; actives raise or lower the signal.

Read-out in test [10]: Human Leukocyte Antigen - DR isotype (HLADR), HLA-DRA (gene 3122)
In words: BSK_CASM3C_HLADR: BioMAP Diversity Plus: CASM3C Assay for Human Leukocyte Antigen - DR isotype (HLADR) Biomarker Activity (AID 2283043).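 Note: cell-surface HLA-DR protein level quantified by ELISA.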 Particulars: primary human coronary artery smooth muscle cells; actives raise or lower the signal.

Read-out in test [11]: Macrophage colony-stimulating factor (MCSF), CSF1 (gene 1435)
In words: BSK_CASM3C_MCSF: BioMAP Diversity Plus: CASM3C Assay for Macrophage colony-stimulating factor (MCSF) Biomarker Activity (AID 2283044).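 Note: M-CSF protein amount quantified by ELISA after 24 h exposure.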 Particulars: primary human coronary artery smooth muscle cells; actives raise or lower the signal.

Read-out in test [12]: Low-density lipoprotein receptor (LDLR), LDLR (gene 3949)
In words: BSK_CASM3C_LDLR: BioMAP Diversity Plus: CASM3C Assay for Low-density lipoprotein receptor (LDLR) Biomarker Activity (AID 2283045).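 Note: LDLR protein level on the cell surface quantified by ELISA.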 As to conditions: primary human coronary artery smooth muscle cells; actives raise or lower the signal.

Read-out in test [13]: Monocyte Chemoattractant Protein-1 (MCP1), CCL2 (gene 6347)
In words: BSK_CASM3C_MCP1: BioMAP Diversity Plus: CASM3C Assay for Monocyte Chemoattractant Protein-1 (MCP1) Biomarker Activity (AID 2283046).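 Note: MCP-1 level quantified by ELISA 24 h after dosing.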 As to conditions: primary human coronary artery smooth muscle cells; actives raise or lower the signal.

Test [14] can be described thus: BSK_CASM3C_Proliferation: Cell Proliferation Assessment in the BioMAP Diversity Plus: CASM3C Assay (AID 2283047).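 Note: sulforhodamine B total protein stain as relative cell number at 560 nm; sub-confluent cells exposed 48 h before staining; fitted both ways against DMSO so gain or loss of cell number.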 As to conditions: primary human coronary artery smooth muscle cells.
Read-out in test [15]: Monokine induced gamma interferon (MIG), CXCL9 (gene 4283)
In words: BSK_CASM3C_MIG: BioMAP Diversity Plus: CASM3C Assay for Monokine induced gamma interferon (MIG) Biomarker Activity (AID 2283048).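 Note: MIG protein level measured by ELISA.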 As to conditions: primary human coronary artery smooth muscle cells; actives raise or lower the signal.

Read-out in test [16]: serum amyloid A (SAA), SAA1 (gene 6288)
In words: BSK_CASM3C_SAA: BioMAP Diversity Plus: CASM3C Assay for serum amyloid A (SAA) Biomarker Activity (AID 2283049).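 Note: SAA protein level quantified by ELISA.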 Particulars: primary human coronary artery smooth muscle cells; actives raise or lower the signal.

Test [17] is described as follows: BSK_CASM3C_SRB: Viability Assessment in the BioMAP Diversity Plus: CASM3C Assay (AID 2283050).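 Note: total protein by SRB staining as cytotoxicity measure in parallel cultures; cells exposed to compound for 24 h.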 As to conditions: primary human coronary artery smooth muscle cells.
Read-out in test [18]: Thrombomodulin, THBD (gene 7056)
In words: BSK_CASM3C_Thrombomodulin: BioMAP Diversity Plus: CASM3C Assay for Thrombomodulin Biomarker Activity (AID 2283051).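 Note: thrombomodulin protein level measured by ELISA 24 h after dosing.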 Particulars: primary human coronary artery smooth muscle cells; actives raise or lower the signal.

Read-out in test [19]: Interferon-gamma inducible Protein 10 (IP10), CXCL10 (gene 3627)
In words: BSK_BE3C_IP10: BioMAP Diversity Plus: BE3C Assay for Interferon-gamma inducible Protein 10 (IP10) Biomarker Activity (AID 2283034). Particulars: primary human bronchial epithelial cells; actives raise or lower the signal. In outline: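 BE3C cells (human bronchial epithelial, primary); 24 h exposure; ELISA for IP-10; DMSO-referenced bidirectional fit.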

Read-out in test [20]: Plasminogen activator inhibitor-1 (PAI1), SERPINE1 (gene 5054)
In words: BSK_BE3C_PAI1: BioMAP Diversity Plus: BE3C Assay for Plasminogen activator inhibitor-1 (PAI1) Biomarker Activity (AID 2283037). Particulars: primary human bronchial epithelial cells; actives raise or lower the signal. Put shortly:
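In this multiplexed primary-cell system, bronchial epithelial cells receive test chemical and are sampled at 24 h. PAI-1 is read by ELISA, with DMSO serving as negative control for bidirectional fitting.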

What is called AC50 is the concentration at which the activity in the assay is half-maximal.

As to `ClC1=C(Cl)[C@]2(Cl)[C@H]3[C@H]([C@@H]4C=C[C@H]3C4)[C@@]1(Cl)C2(Cl)Cl`, the outcome in test [1], in test [3], in test [4], in test [5], in test [6] and in test [7] was inactive. Besides, the outcome in test [8] and in test [18] was inactive. The AC50 is 33.9 µM (active) in test [2]; 37.4 µM (active) in test [9]; 34 µM (active) in [10]; 29 µM (active) in test [11]; 32.6 µM (active) in [12]; 34 µM (active) in [13]. Further, the AC50 in test [14] is 34.3 µM (active); in [15] it was 31.6 µM (active); in test [16] it was 31.7 µM (active); in [17] it was 31.3 µM (active).
As for `Clc1ccc(C(c2ccc(Cl)cc2)C(Cl)Cl)cc1`, the AC50 was 30.5 µM (active) in test [1]; 25 µM (active) in test [2]; 25.2 µM (active) in [10]; 15.2 µM (active) in [11]; 5.11 µM (active) in test [12]; 32.1 µM (active) in test [13]. The AC50 was 32.1 µM (active) in [14] and 24.1 µM (active) in test [18]. Moreover, the result in test [3], in test [5], in test [6], in test [7], in test [8] and in test [9] was inactive. The result in [15], in test [16] and in [17] was inactive.
As to `CCOc1cccc(C2(N3CCN(c4ccccc4)CC3)CCC(C)CC2)c1` (stereo unspecified), the outcome in test [1], in test [2], in [19], in test [5], in [6] and in test [7] was inactive. Further, the result in [8], in [9], in test [10], in [11], in test [12] and in [13] was inactive. The outcome in test [14], in test [15], in test [16], in [17] and in [18] was inactive.
With `CCOC(=O)[C@]1(c2ccccc2)Oc2ccccc2[C@@H]1N`, the results for the AC50 in test [2], in [10] and in test [12] were 7.44 µM (active), 31 µM (active) and 23.4 µM (active), respectively. Besides, the outcome in test [19], in test [4], in test [20], in test [5], in [6] and in [7] was inactive. Further, the outcome in test [8], in test [9], in test [11], in [13], in test [14] and in test [15] was inactive. Besides, the result in test [16], in [17] and in test [18] was inactive.
Take `O=C1CCCO1`: the outcome in test [1], in [2], in [3], in test [20], in test [5] and in [6] was inactive. The result in test [7], in [8], in test [9], in test [10], in [11] and in test [12] was inactive. The outcome in test [13], in test [14], in test [15], in test [16], in test [17] and in test [18] was inactive.
For `Cc1cc(N=Nc2ccccc2C)ccc1N`, the AC50 was 33.1 µM (active) in test [2], 23.6 µM (active) in [14] and 10.7 µM (active) in test [18]. Moreover, the outcome in test [19], in [4], in [5], in test [6], in test [7] and in [8] was inactive. In addition, the outcome in test [9], in test [10], in test [11], in test [12], in [13] and in test [15] was inactive. Also, the result in test [16] and in [17] was inactive.
As to `CC(C)(O)c1cnn2c(-c3ccc(F)c(-c4c(F)cccc4C#N)c3)cnc2n1`, the AC50 is 36.5 µM (active) in [1]; 36.9 µM (active) in [3]; 31.4 µM (active) in [4]; 32.1 µM (active) in [20]; 30.2 µM (active) in [5]; 36.5 µM (active) in test [6]. Also, the AC50 was 25.3 µM (active) in test [8], 32.9 µM (active) in [10] and 26.1 µM (active) in [14]. Also, the outcome in [2], in [7], in test [9], in test [11], in test [12] and in test [13] was inactive. For the same compound, the result in [15], in test [16], in test [17] and in [18] was inactive.
For the compound `c1ccc2c(c1)-c1cccc3cccc-2c13`, the outcome in test [1], in test [2], in [3], in test [5], in test [6] and in test [7] was inactive. For the same compound, the outcome in [8], in [9], in test [10], in test [11], in [12] and in test [13] was inactive. The outcome in test [14], in test [15], in [16], in test [17] and in test [18] was inactive.
